# High-throughput results from PubChem.
# Mot1-301 SUMO: inhibitors of SUMOylation pathway: yeast Mot1-301 growth rescue. S. cerevisiae Mot1-301 growth rescue, ATP luminescence, 38.5C; percent above DMSO median, 100 means doubled. growth rescue, % at 18.8 µM. hit rate 1% among 320,000;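 active = every valid replicate shows activation above 250% relative to neutral control wells; inactive = the rest, any valid replicate at or below 250%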;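 note: OY570 slx delta 5 strain wells were the positive control but not used for scaling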
# FAS TE block: inhibitors of human fatty acid synthase thioesterase domain. P49327. recombinant FAS-TE, OMFH fluorogenic substrate, fluorescence endpoint. inhibition, % at 15 µM. hit rate 0.67% among 360,000. AID 602261;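 active = compounds whose normalised, plate-corrected inhibition of enzyme fluorescence in the single-dose primary screen is 50% or more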;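 note: 0% = DMSO with enzyme and 100% = substrate without enzyme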
# ATG4B inhibitor: blocks human ATG4B protease cleavage of LC3 substrate; AID 504462; inhibition, % at 8.33 µM; Q9Y4P1; hit rate 0.51% among 340,000; ATG4B cleavage of LC3-PLA2, NBD-HPC fluorescence, 1 h; in the data active = inhibition above about 40%
# Calb FLC: affects C. albicans growth with fluconazole; C. albicans CaCi-2 (fluconazole-resistant clinical isolate) + fluconazole, Alamar Blue growth, 48 h; growth inhibition, % (no concentration beside the values); hit rate 0.57% among 300,000;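 active = growth inhibition above about 58% in most replicates, limit read from the data, passing the limit was not always enough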;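 note: all wells also contain fluconazole at 8 µg/ml as a sub-toxic cotreatment; 0% = median of DMSO wells and 100% = median of geldanamycin control wells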
# NadD inh: inhibitors of Staphylococcus aureus NadD | purified NadD enzyme, colorimetric absorbance read-out | hit rate 0.78% among 360,000 | inhibition, % at 20 µM | AID 602399; in the data active = inhibition above about 26%
# An asterisk follows results filed as active; ? = inconclusive; . = not tested or not shown. Only some compounds are listed: those with a hit (about 3.1% of all), similar ones and a draw of the others.
SMILES,Mot1-301 SUMO,FAS TE block,ATG4B inhibitor,Calb FLC,NadD inh
CCCCN(CCCC)S(=O)(=O)c1ccc(C(=O)Nc2nnc(COC)o2)cc1,-17,-2,-14,88*,13
O=C(C[C@H]1C[C@H](C(=O)N2CCCCC2)[C@@]2(CCc3ccccc3)c3[nH]c4ccc(Cl)cc4c3CCN2C1=O)NCCN1CCOCC1,.,47,-11,.,3
COC(=O)CCCC1=CC2=CC(=O)C(C)(OC(=O)c3ccco3)C(=O)C2=CO1 (configuration not stated),-10,.,.,-7,.
CN1CCCCCC1C(=O)N1CCC(N2CCC(C(=O)N3CCOCC3)CC2)CC1 (configuration not stated),270*,-6,11,-7,-5
O=C(NCc1ccc(F)cc1)c1ccc(CS(=O)(=O)Cc2ccc(F)cc2)o1,-8,-6,-7,3,2
CC(=O)Nc1cccc(NC(=O)C2CCCN2C(=O)Nc2ccccc2C)c1 (configuration not stated),2,-6,3,15,8
C/C(CC(=O)Nc1cc(C)ccn1)=N\NC(=O)c1cccc(C)c1O,1,-3,1,94*,2
CCOc1ccc(NC(=O)CSc2nnnn2-c2ccc(C(N)=O)cc2)cc1,264*,-7,-4,3,-2
Cc1noc(C)c1CSc1nc2[nH]ncc2c(=O)n1-c1ccccc1,-6,-13,-6,-2,-7
Cc1noc(C)c1CSc1nc2ccccc2c(=O)n1-c1ccccc1,-17,14,54*,5,-4
CCOc1cc(/C=C(\CC(=O)O)c2nc3ccccc3s2)ccc1OC,-14,-8,-3,?,-1
Cc1ccc([N+](=O)[O-])cc1N=Nc1c(-c2ccc([N+](=O)[O-])cc2)[nH]n(C(N)=S)c1=O,.,30,6,5,53*
COc1ccc(-c2csc(C(O)c3ccc(F)c(OC)c3)n2)cc1 (configuration not stated),.,12,.,.,-2
O=C1NN(c2ccc(Br)cc2)C(=O)/C1=C\c1ccc(O)cc1O,-7,-3,9,98*,-5
Cc1ccc(-n2nc3c(c2NC(=O)c2ccc(S(=O)(=O)N4CCOCC4)cc2)CSC3)c(C)c1,.,14,31,.,34*
CSc1ccc(Cl)c(C(=O)Nc2cc(S(=O)(=O)N3CCOCC3)ccc2N2CCOCC2)c1,-5,11,5,.,-1
CC(C)c1ccc(NC2CCCN(C(=O)c3cnsn3)C2)cc1 (configuration not stated),-1,3,25,8,-1
CCOc1ccc(-n2c(C)cc(/C=C3/C(=N)N4C(=NC3=O)SN=C4S(C)(=O)=O)c2C)cc1,-3,14,23,-5,33*
CCC(CC)C(=O)N1N=C(c2ccc(NS(C)(=O)=O)cc2)CC1c1ccc(C)cc1 (configuration not stated),-12,19,-9,-8,-6
Cc1cc(N2CCOCC2)nc2ccc(NC(=S)N3CCN(c4ccccc4)CC3)cc12,340*,-6,-7,-6,-3
O=c1c2cc(Br)ccc2nc(-c2ccccc2)n1O,21,3,18,100*,-4
Cc1ccc(C)c(S(=O)(=O)N2CCCCC2CCNC(=O)C(=O)NCc2ccco2)c1 (configuration not stated),11,6,-6,-15,-11
CS/C(=C\[N+](=O)[O-])Nc1ccc(Cl)cc1,81,-3,2,102*,-4
Cc1ccc(S(=O)(=O)N2CC3=C(C2)C2CC2(C)C3)cc1 (configuration not stated),.,13,.,.,-9
CCOc1ccc(CCNC(=O)c2ccc3c(=O)[nH]c4c(C(=O)NC(C)C)sc(=S)n4c3c2)cc1,-2,32,-1,-22,30
SMILES,Mot1-301 SUMO,FAS TE block,ATG4B inhibitor,Calb FLC,NadD inh
OCCN1CCN(Cc2cc(Cl)c3cccnc3c2O)CC1,-5,-6,2,103*,-2
CCNc1nc(NCC)n2c(SCC(=O)Nc3ccc(C)cc3Br)nnc2n1,21,-7,0,.,-1
CC(C)C(=O)Nc1ccc(N2CCCC2)c(Cl)c1,497*,0,7,-10,-11
CCOC(=O)c1c(S(=O)(=O)NCC(C)c2ccccc2)c(C)n(C)c1C (configuration not stated),353,5,-4,-4,-5
COc1ccccc1/C=C1\Oc2cc(OC(=O)N3CCOCC3)ccc2C1=O,-8,-3,-1,-12,-5
Cc1cccc(N2CCN(C(=O)c3cn(C)c(=O)c4c3c3ccccc3n4C)CC2)c1C,34,30,-1,57*,-7
O=C1NC[C@@H](CCCCN2C[C@H](Cc3ccc(O)cc3)N(Cc3ccccc3)C(=O)C2=O)N(CCC2CCCCC2)C1=O,.,0,.,.,25
COc1ccccc1NC(=O)c1cc(-c2ccc(OC)c(OC)c2)nc2ccccc12,.,12,6,1,-3
CCCCCCNC1=NCCS1,720*,-19,-4,-30,-16
COc1ccc2c3c(cccc13)OC2=O,49,-4,7,-3,-1
COc1ccc(NS(=O)(=O)c2ccc3oc(=O)c4[nH]c(=O)c(=O)n(C)c4c3c2)cc1,-9,2,5,-7,0
CC1CC(C)CN(S(=O)(=O)c2ccc3c(c2)CC(=O)N3)C1 (configuration not stated),-2,-1,-3,.,6
COc1ccccc1NC(=O)CN1CCN(c2ccccc2OC)CC1,-10,2,0,63*,3
CCOc1ccc(NC(=O)CN(C)C(=O)c2ccccc2OCCOc2ccccc2)cc1OCC,-9,0,-8,.,-10
C[N+]1(CC(=O)OC2CCCCCCCCCCC2)CCCC1,-2,2,-4,99*,14
Cc1ccc(N2C(=O)C3C(C2=O)N2C(c4cccs4)C4C(=O)N(c5ccc(C)cc5)C(=O)C4N2C3c2cccs2)cc1 (configuration not stated),-3,84*,36,-3,25
Cc1nnc(SCC(=O)Nc2c(Cl)cccc2Cl)[nH]c1=O,-16,-8,-10,-6,3
Oc1c(C(c2ccccc2)N2CCCCC2)sc2ncnn12 (configuration not stated),462*,-7,-2,-4,0
CCN(CC)C1CC(=O)N(c2cccc(C)c2)C1=O (configuration not stated),285*,.,.,-4,.
C=CCSc1nnc(NC(=O)CCNC(=O)c2ccccc2Cl)s1,.,-10,.,.,-5
COc1ccc(S(=O)(=O)N2CCCCCC2)cc1NC(=O)c1ccccc1,309*,2,4,-9,-4
CN(C)S(=O)(=O)c1cccc(COC(=O)c2ccc(Cl)cc2O)c1,185,18,1,2,-5
O=C1NN(c2ccccc2)C(=O)/C1=C\c1cccn1-c1ccc(Cl)c([N+](=O)[O-])c1,1,-4,23,-1,42*
O=C(O)c1cccc(C(=O)O)c1,384*,-2,-7,0,1
Cc1ccc(-n2c(C)cc(/C=N/NC(=O)Cn3c4ccccc4c(=O)c4ccccc43)c2C)cc1,28,2,20,24,37*
O=C1[C@H]2[C@@H](c3ccc(F)cc3)N3C(=O)N(c4cccc(Cl)c4)C(=O)[C@@]3(Cc3ccccc3)[C@H]2C(=O)N1C1CCCCC1,80,72*,-6,-28,14
